# According to PubChem BioAssay AID489025 (Southern Research Specialized Biocontainment Screening …, 2010):
# Hit rate of the full screen: of about 2,300 compounds, about 790 (34%) were called active. No rule for the calls is given here. This is one part of the list. Entries that show only a call come without a potency. Potency and affinity values are given separately.
# Test: THP-1 cell cytotoxicity, dose response, cytotoxicity control for non-replicating M. tuberculosis project (AID 489025)
# Details: THP-1 cell viability; series mostly up to 40 µM
row,Compound,outcome
1,Cc1cc(Br)ccc1OCCCCN1CCC(C)CC1,inactive
2,CCOC(=O)COc1cc([N+](=O)[O-])cc2cccnc12,inactive
3,CCOC(=O)COc1ccc2c3c(c(=O)oc2c1C)CCC3,inactive
4,O=C(NCc1ccco1)c1nc2ccccc2s1,inactive
5,O=Cc1c(NCc2ccco2)nc2ccccn2c1=O,inactive
6,O=C(c1nnc(-c2ccc(Cl)cc2)o1)C1CCCC1,inactive
7,CC1(c2nnc(Cc3ccccc3)o2)CC(c2ccccc2[N+](=O)[O-])=NO1 (stereo unspecified),inactive
8,COC(=O)c1cccc(NC(=O)COc2cccc([N+](=O)[O-])c2)c1,inactive
9,CCc1nnc(N/N=C/c2ccc(-c3ccc([N+](=O)[O-])cc3)o2)n1N,inactive
10,O=C(CCNc1cccc(F)c1)c1cccc([N+](=O)[O-])c1,inactive
11,CCCCCCCC(=O)N/N=C/c1ccc([N+](=O)[O-])o1,inactive
12,CC1Cc2ccccc2N1C(=O)COC(=O)c1ccc(Cl)nc1 (stereo unspecified),inactive
13,O=C(COC(=O)c1ccc(Br)o1)NCCCc1ccccc1,inactive
14,COC(=O)CCSCc1cn2cc(Cl)ccc2n1,inactive
15,CCC1CCc2sc(C(=O)NNC(=O)c3ccncc3)cc2C1 (stereo unspecified),inactive
16,Cc1ccc(NCCC(=O)c2cccs2)cc1C,inactive
17,COc1ccc(N=N/C(=C\O)C(=O)c2cccs2)cc1,inactive
18,Sc1oc(-c2ccccc2)cc1C=Nc1ccccc1,inactive
19,CCOC(=O)COc1ccc(C2CC(C)=NN2c2ccccc2)cc1 (stereo unspecified),inactive
20,COc1ccc(C2=NOC(COC(=O)c3ccc4ccccc4n3)C2)cc1 (stereo unspecified),inactive
21,CCCCOc1ccc(NC(=O)CN2CCN(Cc3ccccc3)CC2)cc1,inactive

row,Compound,outcome
1,O=C(COC(=O)C1CC2C=CC1C2)Nc1ccccc1 (stereo unspecified),inactive
2,Cc1cc(C)n2[nH]c(=O)c(N=Nc3cccc(C(F)(F)F)c3)c2n1,inactive
3,CCOC(=O)/C=C1\Nc2ccccc2OC1=O,inactive
4,Cn1c(SCCOc2cccc(Cl)c2)nnc1-c1ccncc1,inactive
5,Clc1ccc(OCCCCN2CCc3ccccc3C2)cc1,inactive
6,O=C(COC(=O)CCc1c[nH]c2ccccc12)Nc1cc([N+](=O)[O-])ccc1Cl,inactive
7,O=C(CCCSc1nc2ccccc2s1)NCc1ccco1,inactive
8,O=C(O)c1ccc(CN2C(=O)CSC2=S)cc1,inactive
9,c1ccc(Cn2c(SCCN3CCOCC3)nnc2-c2cccnc2)cc1,inactive
10,O=C(O)CCCCCN1C(=O)CSC1=S,inactive
11,COc1ccc(CN=C2NN=C(c3ccc(Cl)cc3)CS2)cc1,inactive
12,CCOc1ccc(OCC(=O)Nc2nccs2)cc1,inactive
13,CCOc1ccc2ccccc2c1/C=N/NC(=O)c1ccncc1,inactive
14,COc1ccc(NC(=O)Nc2ccc(O)c3ccccc23)cc1,inactive
15,O=C(CCSc1ccc(Cl)cc1)Nc1cccnc1,inactive
16,COc1ccc(C(=O)OCn2nnc3ccccc3c2=O)cc1,inactive
17,Cc1ccc(C(=O)N/N=C/c2cccc3ccccc23)cn1,inactive
18,CCOC(=O)C1CCN(CCCSc2ccc(Cl)cc2)CC1,inactive
19,C/C(=N/NC(=O)c1cccc(C)c1)c1c(O)cc(C)oc1=O,inactive
20,C/C(=N\NC(=O)c1cccc(Cl)c1)C1C(=O)c2ccccc2C1=O,inactive
21,O=C(CCc1ccccc1)NC1C2CC3CC(C2)CC1C3 (stereo unspecified),inactive

row,Compound,outcome
1,C/C(=N\NC(=O)c1ccncc1)c1cc2ccccc2oc1=O,inactive
2,Cc1ccccc1C(=O)NN1CC(C(=O)OCc2ccc(Cl)c(Cl)c2)CC1=O (stereo unspecified),inactive
3,CSc1ccccc1C(=O)NCc1ccc(S(N)(=O)=O)cc1,inactive
4,O=C(COc1ccc(Cl)cc1)OCC(=O)N1CCCc2ccccc21,inactive
5,CNC(=O)c1[nH]cnc1C(=O)Nc1ccc(Cl)cc1,inactive
6,O=C(Nc1cccnc1)c1cc(Cl)ccc1Cl,inactive
7,CN1/C(=C\C(=O)COC(=O)C2COc3ccccc3O2)C(C)(C)c2ccccc21 (stereo unspecified),inactive
8,CN1/C(=C\C(=O)COC(=O)c2ccc([N+](=O)[O-])o2)C(C)(C)c2ccccc21,inactive
9,CC(C)c1ccc(OCC(=O)NNC(=O)c2cnccn2)cc1,inactive
10,O=C(OCc1ccc(Cl)c(Cl)c1)c1ccccn1,inactive
11,O=C(OCC(=O)C12CC3CC(CC(C3)C1)C2)c1ccccn1,inactive
12,O=C(NCc1ccc(F)cc1)c1cnccn1,inactive
13,NNC(=O)CNC(=O)C12CC3CC(CC(C3)C1)C2,inactive
14,O=C(Oc1cccnc1)c1ccc(Cl)c(Cl)c1,inactive
15,Nc1c(C(=O)NC2CCCCC2)nsc1C(=O)OCC(=O)NC1CCCCC1,inactive
16,COC(=O)COc1ccc(S(=O)(=O)NCc2ccc3c(c2)OCO3)cc1,inactive
17,COC(=O)CCCC(=O)N1CCCC(C(=O)c2ccc(-c3ccccc3)cc2)C1 (stereo unspecified),inactive
18,N#Cc1ccc(CSc2nnc(-c3cccnc3)o2)cc1,inactive
19,O=C(COC(=O)CCC(=O)c1ccc(F)cc1)Nc1ccccc1,inactive
